# Test results reported in the supplement of paper PMC8728848.
# The full list was thinned out, with the strongest signals kept by preference.
# B1: PNA (Arachis hypogaea), P02872 (protein)
# chain: MKPFCVFLTFFLLLAASSKKVDSAETVSFNFNSFSEGNPAINFQGDVTVLSNGNIQLTNLNKVNSVGRVLYAMPVRIWSSATGNVASFLTSFSFEMKDIKDYDPADGIIFFIAPEDTQIPAGSIGGGTLGVSDTKGAGHFVGVEFDTYSNSEYNDPPTDHVGIDVNSVDSVKTVPWNSVSGAVVKVTVIYDSSTKTLSVAVTNDNGDITTIAQVVDLKAKLPERVKFGFSASGSLGGRQIHLIRSWSFTSTLITTTRRSIDNNEKKIMNMASA
# Tests used:
# Assay in all cases: glycan array binding signal (z-score within array); higher = stronger binding
# Conditions in all cases: glycan notation: IUPAC condensed, linker removed
# [1] = molecular target: Fuc(a1-2)Gal(b1-3)[Fuc(a1-4)]GlcNAc(b1-3)[Gal(b1-4)GlcNAc(b1-6)]Gal(b1-4)Glc
# Outline: (§1)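 Glycan array data came from 3228 arrays in the Consortium for Functional Glycomics database, and only arrays with an available protein sequence were kept. Glycan names were put into IUPAC-condensed notation, and columns mapping to the same glycan were averaged. The binding signal is a within-array Z-score, averaged across arrays of one protein sequence run at different concentrations or buffers and across linkers. A negative Z-score can be read as non-binding.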
# [2] = molecular target: Fuc(a1-2)Gal(b1-4)GlcNAc(b1-2)Man(a1-3)[Fuc(a1-2)Gal(b1-4)GlcNAc(b1-2)Man(a1-6)]Man(b1-4)GlcNAc(b1-4)GlcNAc
# Outline: as §1
# [3] = molecular target: Fuc(a1-2)Gal(b1-4)GlcNAc(b1-3)Gal(b1-4)GlcNAc
# Outline: as §1
# [4] = molecular target: Fuc(a1-2)Gal3S(b1-4)GlcNAc
# Outline: as §1
# [5] = molecular target: Fuc(a1-2)[Gal(a1-3)]Gal(b1-4)[Fuc(a1-3)]Glc
# Outline: as §1
# [6] = molecular target: Fuc(a1-2)[GalNAc(a1-3)]Gal(b1-4)GlcNAc(b1-3)GalNAc
# Outline: as §1
# [7] = molecular target: Fuc(a1-3)[3dGal(b1-4)]Glc
# Outline: as §1
# [8] = molecular target: Fuc(a1-3)[Gal(b1-4)]GlcNAc(b1-2)Man(a1-3)[Fuc(a1-3)[Gal(b1-4)]GlcNAc(b1-2)Man(a1-6)]Man(b1-4)GlcNAc(b1-4)GlcNAc
# Outline: as §1
# [9] = molecular target: Fuc(a1-3)[Gal(b1-4)]GlcNAc(b1-2)Man(a1-3)[Fuc(a1-3)[Gal(b1-4)]GlcNAc(b1-2)Man(a1-6)]Man(b1-4)GlcNAc(b1-4)[Fuc(a1-6)]GlcNAc
# Outline: as §1
# [10] = molecular target: Fuc(a1-3)[Gal3S(b1-4)]Glc
# Outline: as §1
# Fuc(a1-6)GlcNAc = molecular target: Fuc(a1-6)GlcNAc
# Outline: as §1
# Gal(a1-2)Gal = molecular target: Gal(a1-2)Gal
# Outline: as §1
# [11] = molecular target: Gal(a1-3)Gal(b1-4)GlcNAc(b1-2)Man
# Outline: as §1
# Gal(b1-3)Gal(b1-4)GlcNAc = molecular target: Gal(b1-3)Gal(b1-4)GlcNAc
# Outline: as §1
# [12] = molecular target: Gal(b1-3)GalNAc(a1-3)[Fuc(a1-2)]Gal(b1-4)Glc
# Outline: as §1
# [13] = molecular target: Gal(b1-3)GalNAc(a1-3)[Fuc(a1-2)]Gal(b1-4)GlcNAc
# Outline: as §1
# Gal(b1-3)GalNAc(b1-3)Gal = molecular target: Gal(b1-3)GalNAc(b1-3)Gal
# Outline: as §1
# [14] = molecular target: Gal(b1-3)GalNAc(b1-3)Gal(a1-4)Gal(b1-4)Glc
# Outline: as §1
# [15] = molecular target: Gal(b1-3)GalNAc(b1-4)Gal(b1-4)Glc
# Outline: as §1
# [16] = molecular target: Gal(b1-3)GalNAc(b1-4)Gal3S(b1-4)Glc
# Outline: as §1
# [17] = molecular target: Gal(b1-3)GalNAc(b1-4)[Neu5Ac(a2-3)]Gal(b1-4)Glc
# Outline: as §1
# [18] = molecular target: Gal(b1-3)GalNAc(b1-4)[Neu5Gc(a2-3)]Gal(b1-4)Glc
# Outline: as §1
# [19] = molecular target: Gal(b1-3)GlcNAc(b1-3)Gal(b1-4)Glc
# Outline: as §1
# [20] = molecular target: Gal(b1-3)[GlcNAc(b1-6)]GalNAc
# Outline: as §1
# [21] = molecular target: Gal(b1-4)GlcNAc(b1-2)Man(a1-3)[GlcNAc(b1-4)][Gal(b1-4)GlcNAc(b1-2)Man(a1-6)]Man(b1-4)GlcNAc(b1-4)GlcNAc
# Outline: as §1
# [22] = molecular target: Gal(b1-4)GlcNAc(b1-2)Man(a1-6)Man(b1-4)GlcNAc(b1-4)GlcNAc
# Outline: as §1
# [23] = molecular target: Gal(b1-4)GlcNAc(b1-2)[Gal(b1-4)GlcNAc(b1-4)]Man(a1-3)[Gal(b1-4)GlcNAc(b1-2)Man(a1-6)]Man(b1-4)GlcNAc(b1-4)GlcNAc
# Outline: as §1
# [24] = molecular target: Gal(b1-4)GlcNAc(b1-2)[Gal(b1-4)GlcNAc(b1-6)]Man(a1-6)[Gal(b1-4)GlcNAc(b1-2)Man(a1-3)]Man(b1-4)GlcNAc(b1-4)[Fuc(a1-6)]GlcNAc
# Outline: as §1
# Gal(b1-4)GlcNAc(b1-3)Fuc = molecular target: Gal(b1-4)GlcNAc(b1-3)Fuc
# Outline: as §1
# [25] = molecular target: Gal(b1-4)GlcNAc(b1-3)[Fuc(a1-3)GlcNAc(b1-6)]Gal(b1-4)Glc
# Outline: as §1
# [26] = molecular target: Gal(b1-4)GlcNAc(b1-3)[Gal(b1-4)GlcNAc(b1-6)]Gal(b1-4)GlcNAc
# Outline: as §1
# [27] = molecular target: Gal(b1-4)GlcNAc(b1-3)[Gal(b1-4)GlcNAc(b1-6)]Gal(b1-4)GlcNAc(b1-3)[Gal(b1-4)GlcNAc(b1-6)]Gal(b1-4)GlcNAc(b1-3)[Gal(b1-4)GlcNAc(b1-6)]Gal(b1-4)GlcNAc(b1-3)[Gal(b1-4)GlcNAc(b1-6)]Gal(b1-4)GlcNAc(b1-3)Gal(b1-4)Glc
# Outline: as §1
# [28] = molecular target: Gal(b1-4)GlcNAc(b1-6)[Gal(b1-3)]GalNAc
# Outline: as §1
# [29] = molecular target: Gal3S(b1-4)[Fuc(a1-3)]Glc
# Outline: as §1
# Gal6S(b1-3)GlcNAc6S = molecular target: Gal6S(b1-3)GlcNAc6S
# Outline: as §1
# Gal6S(b1-4)Glc = molecular target: Gal6S(b1-4)Glc
# Outline: as §1
# [30] = molecular target: GalNAc(b1-3)Gal(a1-4)Gal(b1-4)GlcNAc
# Outline: as §1
# [31] = molecular target: GalNAc(b1-4)Gal3S(b1-4)Glc
# Outline: as §1
# Glc(a1-2)Glc = molecular target: Glc(a1-2)Glc
# Outline: as §1
binder,measurement,setting,value
B1,glycan array binding signal (z-score),[1],-0.127
same,glycan array binding signal (z-score),[2],-0.116
same,glycan array binding signal (z-score),[3],-0.144
same,glycan array binding signal (z-score),[4],-0.183
same,glycan array binding signal (z-score),[5],-0.09
same,glycan array binding signal (z-score),[6],-0.177
same,glycan array binding signal (z-score),[7],-0.195
same,glycan array binding signal (z-score),[8],-0.106
same,glycan array binding signal (z-score),[9],-0.162
same,glycan array binding signal (z-score),[10],-0.195
same,glycan array binding signal (z-score),Fuc(a1-6)GlcNAc,-0.195
same,glycan array binding signal (z-score),Gal(a1-2)Gal,-0.169
same,glycan array binding signal (z-score),[11],-0.115
same,glycan array binding signal (z-score),Gal(b1-3)Gal(b1-4)GlcNAc,-0.001
same,glycan array binding signal (z-score),[12],6
same,glycan array binding signal (z-score),[13],8.53
same,glycan array binding signal (z-score),Gal(b1-3)GalNAc(b1-3)Gal,5.33
same,glycan array binding signal (z-score),[14],3.33
same,glycan array binding signal (z-score),[15],7.85
same,glycan array binding signal (z-score),[16],9.11
same,glycan array binding signal (z-score),[17],3.91
same,glycan array binding signal (z-score),[18],4.74
same,glycan array binding signal (z-score),[19],0.203
same,glycan array binding signal (z-score),[20],3.79
same,glycan array binding signal (z-score),[21],-0.309
same,glycan array binding signal (z-score),[22],-0.171
same,glycan array binding signal (z-score),[23],-0.118
same,glycan array binding signal (z-score),[24],-0.186
same,glycan array binding signal (z-score),Gal(b1-4)GlcNAc(b1-3)Fuc,-0.195
same,glycan array binding signal (z-score),[25],-0.247
same,glycan array binding signal (z-score),[26],-0.153
same,glycan array binding signal (z-score),[27],4.16
same,glycan array binding signal (z-score),[28],5.42
same,glycan array binding signal (z-score),[29],-0.222
same,glycan array binding signal (z-score),Gal6S(b1-3)GlcNAc6S,-0.244
same,glycan array binding signal (z-score),Gal6S(b1-4)Glc,-0.174
same,glycan array binding signal (z-score),[30],-0.197
same,glycan array binding signal (z-score),[31],-0.195
same,glycan array binding signal (z-score),Glc(a1-2)Glc,-0.195
